Assay results reported in PubChem BioAssay.
Values joined by “and” are separate entries in the source; they are usually repeats but may differ in a detail not shown here. Equal values may be shown once. Inconclusive results are not listed. Active and inactive are the calls of the source. Unless noted, no rule for the calls is given here.

Assays:
[1] = viability loss in pontine glioma line – cell-based, SU-DIPG-XIII, MIPE4.0, CellTiter-Glo, qHTS, dose response (AID 1347061; cut-off not given, nearly all actives have AC50 up to about 37 µM;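 also: cells exposed to compound for 48 hours before readout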); details: CellTiter-Glo ATP luminescence
[2] = viability loss in pontine glioma line – cell-based, JHH-DIPG-1, MIPE4.0, CellTiter-Glo, qHTS, dose response (AID 1347062; cut-off not given, nearly all actives have AC50 up to about 27 µM); details: JHH-DIPG-1 viability, CellTiter-Glo ATP luminescence
[3] = viability loss in pontine glioma line – cell-based, SU-DIPG-IV, MIPE4.0, CellTiter-Glo, qHTS, dose response (AID 1347063; cut-off not given, nearly all actives have AC50 up to about 30 µM;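 also: compound exposure lasted 48 hours before the viability readout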); details: CellTiter-Glo ATP luminescence
[4] = growth inhibition of DIPG cells – cell-based, MIPE4.0 library, CellTiter-Glo luminescence, qHTS (AID 1347066; cut-off not given, nearly all actives have AC50 up to about 30 µM;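 also: cells exposed to compound for 48 hours before readout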); details: SU-DIPG-VI viability, CellTiter-Glo ATP luminescence
[5] = target: ATP-dependent translocase ABCB1 (Homo sapiens) (UniProt P08183); assay: P-glycoprotein substrate transport blockade – cell-based (AID 377; in the data active = fluorescence slope change above about 50%); details: MDR1-expressing cells, fluorescent substrate accumulation slope; stronger effect = higher value; concentration not given here
Sequence of ATP-dependent translocase ABCB1 (Homo sapiens) (P08183 whole entry, looked up): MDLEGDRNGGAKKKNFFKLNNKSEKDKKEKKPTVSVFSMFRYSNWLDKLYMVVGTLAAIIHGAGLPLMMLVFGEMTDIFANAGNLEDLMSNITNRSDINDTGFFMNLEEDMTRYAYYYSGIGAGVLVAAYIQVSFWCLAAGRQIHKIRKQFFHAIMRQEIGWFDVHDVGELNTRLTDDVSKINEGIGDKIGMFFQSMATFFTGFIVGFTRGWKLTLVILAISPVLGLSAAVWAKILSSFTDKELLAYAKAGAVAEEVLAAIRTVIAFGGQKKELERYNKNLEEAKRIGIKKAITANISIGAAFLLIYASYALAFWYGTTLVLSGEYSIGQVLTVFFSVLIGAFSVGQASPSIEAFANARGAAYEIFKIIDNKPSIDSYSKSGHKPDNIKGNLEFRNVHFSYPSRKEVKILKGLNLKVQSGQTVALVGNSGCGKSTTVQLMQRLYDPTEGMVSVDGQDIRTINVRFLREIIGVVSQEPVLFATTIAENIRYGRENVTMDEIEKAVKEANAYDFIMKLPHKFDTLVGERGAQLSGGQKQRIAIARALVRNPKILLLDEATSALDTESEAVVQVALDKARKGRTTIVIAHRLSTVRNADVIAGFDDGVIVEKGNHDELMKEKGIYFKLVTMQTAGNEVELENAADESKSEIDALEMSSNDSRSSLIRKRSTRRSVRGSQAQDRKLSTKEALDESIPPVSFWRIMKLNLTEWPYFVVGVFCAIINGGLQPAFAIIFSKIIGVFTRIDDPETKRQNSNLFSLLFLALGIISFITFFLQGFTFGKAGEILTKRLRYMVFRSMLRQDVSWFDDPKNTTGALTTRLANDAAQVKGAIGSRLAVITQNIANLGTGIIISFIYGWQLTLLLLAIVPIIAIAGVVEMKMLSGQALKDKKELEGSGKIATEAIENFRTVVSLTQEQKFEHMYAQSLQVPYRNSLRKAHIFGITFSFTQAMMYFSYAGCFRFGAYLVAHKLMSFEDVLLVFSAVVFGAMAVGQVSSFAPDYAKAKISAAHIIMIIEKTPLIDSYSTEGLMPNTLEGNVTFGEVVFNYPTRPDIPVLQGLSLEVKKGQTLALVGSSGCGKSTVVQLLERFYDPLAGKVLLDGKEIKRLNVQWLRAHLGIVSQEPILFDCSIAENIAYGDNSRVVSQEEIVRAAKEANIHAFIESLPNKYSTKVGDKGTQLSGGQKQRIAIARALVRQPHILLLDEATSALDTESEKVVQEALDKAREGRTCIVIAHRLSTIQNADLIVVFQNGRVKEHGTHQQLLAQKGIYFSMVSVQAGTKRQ

[6] = compounds altering Cy5-DNA-NS3h complex signal – biochemical, LOPAC1280, artefact control for HCV NS3 helicase inhibitor project (AID 687037); details: Cy5-DNA-NS3h complex fluorescence interference counterscreen
[7] = tested on: Aerobactin synthetase IucA (Klebsiella pneumoniae); assay: inhibition of K. pneumoniae IucA enzyme – biochemical, Tocris library, absorbance (AID 1345561); details: purified IucA enzyme assay, absorbance (OD) read-out; stronger effect = lower value; concentration not given here;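 also: 100% = enzyme without compound and 0% = no enzyme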
[8] = blockers of cellular phospholipid synthesis – cell-based, LOPAC library, screen 4, primary screen (AID 1347384); details: animal cells, phospholipid biosynthesis inhibition screen; at 10 µM
[9] = blockers of polyQ-driven CASP3 activation – cell-based (AID 1583); details: polyglutamine-induced caspase-3 activation, cell assay; stronger effect = higher value; concentration not given here
[10] = tested on: Aerobactin synthetase IucA (Klebsiella pneumoniae hvKP1); assay: IucA enzyme inhibition, primary screen, biochemical, Spectrum library (AID 1346200); details: malachite green pyrophosphate, A620, at 8 µM, stronger effect = lower value;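 also: 100% = wells without compound and 0% = wells lacking enzyme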
[11] = viability loss in pontine glioma line – cell-based, SU-DIPG-XVII, MIPE5.0, CellTiter-Glo, qHTS, dose response (AID 1347060; cut-off not given, nearly all actives have AC50 up to about 26 µM;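 as to AC50: cells exposed to compound for 48 hours before viability readout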); details: CellTiter-Glo ATP luminescence
[12] = viability loss in pontine glioma line – cell-based, SU-DIPG-XIII, MIPE5.0, CellTiter-Glo, qHTS, dose response (AID 1347064; cut-off not given, nearly all actives have AC50 up to about 23 µM;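 as to AC50: cells exposed to compound for 48 hours before the viability read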); details: CellTiter-Glo ATP luminescence
[13] = viability loss in pontine glioma line – cell-based, SU-DIPG-XXV, MIPE5.0, CellTiter-Glo, qHTS, dose response (AID 1347065; cut-off not given, nearly all actives have AC50 up to about 26 µM;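 also: cells exposed to compound for 48 hours before ATP readout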); details: CellTiter-Glo ATP luminescence
[14] = JHH-DIPG-1 glioma cell viability, MIPE5.0 library, CellTiter-Glo luminescence, qHTS (AID 1347067; cut-off not given, nearly all actives have AC50 up to about 26 µM;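 also: cells exposed to compound for 48 hours before readout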); details: JHH-DIPG-1 glioma viability, CellTiter-Glo ATP luminescence
[15] = growth inhibition of DIPG cells – cell-based, MIPE5.0 library, qHTS (AID 1347068; cut-off not given, nearly all actives have IC50 up to about 30 µM;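 as to IC50: cells exposed to compound for 48 hours before viability readout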); details: SU-DIPG-XXV viability
[16] = target: Mitogen-activated protein kinase 7 (Homo sapiens) (UniProt Q13164); assay: Gal4-ERK5 driven luciferase induction – cell-based, HTS, primary screen (AID 1508626;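 active = luciferase signal above three times the same-plate solvent-only control wells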;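 also: luciferase driven by Gal4-ERK5 fusion binding five Gal4 sites before minimal TATA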); details: HeLa Gal4-ERK5 transactivation, 18 h, at 5 µM, stronger effect = higher value
Sequence of Mitogen-activated protein kinase 7 (Homo sapiens) (Q13164 whole entry, looked up, the tested form may be a part): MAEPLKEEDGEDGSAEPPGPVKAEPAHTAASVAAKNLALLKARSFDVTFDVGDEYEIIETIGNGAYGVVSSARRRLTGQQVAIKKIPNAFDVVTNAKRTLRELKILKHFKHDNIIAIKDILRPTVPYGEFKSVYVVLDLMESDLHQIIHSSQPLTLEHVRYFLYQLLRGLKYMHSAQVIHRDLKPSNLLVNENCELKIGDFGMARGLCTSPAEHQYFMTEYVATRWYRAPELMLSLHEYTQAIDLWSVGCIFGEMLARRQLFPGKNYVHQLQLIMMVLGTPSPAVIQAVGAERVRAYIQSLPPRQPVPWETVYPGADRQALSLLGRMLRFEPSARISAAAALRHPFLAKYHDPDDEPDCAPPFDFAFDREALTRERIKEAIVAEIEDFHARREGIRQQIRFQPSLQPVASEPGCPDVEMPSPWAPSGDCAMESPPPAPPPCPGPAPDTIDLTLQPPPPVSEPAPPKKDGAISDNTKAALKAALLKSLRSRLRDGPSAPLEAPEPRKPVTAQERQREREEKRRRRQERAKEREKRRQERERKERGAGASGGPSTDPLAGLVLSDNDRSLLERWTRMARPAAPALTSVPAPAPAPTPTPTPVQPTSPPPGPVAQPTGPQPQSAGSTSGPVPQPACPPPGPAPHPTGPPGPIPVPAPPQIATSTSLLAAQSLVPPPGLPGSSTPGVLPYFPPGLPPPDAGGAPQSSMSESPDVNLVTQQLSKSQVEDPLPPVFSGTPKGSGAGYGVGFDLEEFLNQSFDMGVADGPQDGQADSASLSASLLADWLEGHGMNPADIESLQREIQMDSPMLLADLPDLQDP

[17] = signal quenchers or enhancers, Cy5 substrate/SSB – biochemical, NIH Clinical Collection, E. coli SSB, artefact control for HCV NS3 helicase inhibitor project (AID 743268); details: Cy5-oligo bound E. coli SSB, fluorescence interference
[18] = tested on: Hepatitis C virus NS3 helicase; assay: blockers of NS3h binding to DNA – biochemical, fluorescence polarization, NIH Clinical Collection, primary screen (AID 743270); details: NS3 helicase binding to Cy5-dT15 DNA, stronger effect = higher value, concentration not given here
[19] = target: Single-stranded DNA-binding protein (Escherichia coli (strain K12)) (UniProt P0AGE0); assay: SSB-ssDNA binding inhibitors – biochemical, fluorescence polarization, NIH Clinical Collection, counter-screen for HCV NS3 helicase inhibitor project (AID 743271; in the data active = inhibition above about 28%); details: E. coli SSB-DNA binding, stronger effect = higher value, concentration not given here
[20] = compounds distorting NS3 helicase fluorescence signal – biochemical, NIH Clinical Collection, artefact control for HCV NS3 helicase inhibitor project (AID 743272); details: fluorescence interference counterscreen, HCV NS3 helicase assay; stronger effect = lower value;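 also: HCV NS3 helicase with a Cy5 labelled single stranded DNA probe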

CN(C)CCc1ccc(O)cc1
inactive: outcome [1] | outcome [2] | outcome [3] | outcome [4]

CN1C[C@H](CNC(=O)OCc2ccccc2)C[C@@H]2c3cccc4c3c(cn4C)C[C@H]21
inactive: fluorescence slope change [5] 18.1% | fluorescence ratio (interference) [6] 1 | remaining activity [7] 86.6% | outcome [8]

CN(C)C(=S)SSC(=S)N(C)C
37.5%: inhibition [9]
inactive: activity remaining [10] 97.7%

COc1ccc2c(c1OC)C(=O)O[C@H]2[C@@H]1c2cc3c(cc2CCN1C)OCO3
inactive: fluorescence ratio (interference) [6] 1 | outcome [8]

COP(=S)(OC)Oc1ccc(Sc2ccc(OP(=S)(OC)OC)cc2)cc1
inactive: activity remaining [10] 118%

COc1cccc2c1C(=O)c1c(O)c3c(c(O)c1C2=O)C[C@@](O)(C(=O)CO)CC3OC1CC(N2CCOC(OC)C2)C(O)C(C)O1 (stereo partly drawn)
active: AC50 [11] 4.17 nM | AC50 [12] 7.42 nM | AC50 [13] 23.5 nM | AC50 [14] 14.8 nM | IC50 [15] 332 nM

O=C1CC[C@@]2(O)[C@H]3Cc4ccc(O)c5c4[C@@]2(CCN3CC2CC2)[C@H]1O5
inactive: outcome [11] | outcome [1] | outcome [3] | outcome [12] | outcome [13] | outcome [4] | outcome [14] | outcome [15] | luciferase signal [16] 48 AU
active: fluorescence slope change [5] 79.9%

COc1ccc2[nH]cc(CCN)c2c1
inactive: fluorescence ratio (interference) [6] 1 | fluorescence ratio [17] 0.98 | inhibition [18] -1.09% | inhibition [19] 3.54% | fluorescence ratio [20] 0.97 | activity remaining [10] 83.6% | outcome [8]

O=c1ccc2cc(O[C@@H]3O[C@H](CO)[C@@H](O)[C@H](O)[C@H]3O)c(O)cc2o1
inactive: activity remaining [10] 95.9% | luciferase signal [16] 92 AU
-24.4%: inhibition [9]

C=C[C@H]1CN2CC[C@H]1C[C@@H]2[C@@H](O)c1ccnc2ccccc12
inactive: luciferase signal [16] 40 AU

c1ccc2c3c([nH]c2c1)CNCC3
inactive: fluorescence ratio [17] 0.93 | inhibition [18] 0.66% | inhibition [19] 5.12% | fluorescence ratio [20] 0.91

CC(C)CC(N(C)C)C1(c2ccc(Cl)cc2)CCC1 (stereo not drawn)
inactive: fluorescence ratio [17] 1.01 and 0.96 | inhibition [18] -0.22% and -8.08% | inhibition [19] -1.97% and 1.97% | fluorescence ratio [20] 1.01 and 0.95 | activity remaining [10] 121% | outcome [11] | outcome [2] | outcome [3] | outcome [13] | outcome [4] | outcome [14] | outcome [15] | luciferase signal [16] 60 AU
active: AC50 [1] 23500 nM

O=c1c2ccccc2[se]n1-c1ccccc1
active: inhibition [18] 99.3% | activity remaining [10] -2.27%
inactive: fluorescence slope change [5] -12.9% | fluorescence ratio (interference) [6] 1 | fluorescence ratio [17] 1 | inhibition [19] -0.39% | fluorescence ratio [20] 1.05
12.1%: inhibition [9]

COc1ccc(C[C@H]2NC[C@H](O)[C@H]2OC(C)=O)cc1
72.2%: inhibition [9]
inactive: remaining activity [7] 125% | activity remaining [10] 92.2% | luciferase signal [16] 16 AU

NC(=O)CS(=O)C(c1ccccc1)c1ccccc1 (stereo not drawn)
inactive: fluorescence ratio [17] 1 | inhibition [18] 0.4% | inhibition [19] -3.18% | fluorescence ratio [20] 0.98 | activity remaining [10] 120% | luciferase signal [16] 40 AU

C=CCN1CC[C@]23c4c5ccc(O)c4O[C@H]2C(=O)CC[C@@]3(O)[C@H]1C5
inactive: inhibition [18] -4.09% | inhibition [19] -4.29% | fluorescence ratio [20] 1.04 | remaining activity [7] 101% | luciferase signal [16] 32 AU
active: fluorescence slope change [5] 64.1% | fluorescence ratio [17] 0.104

C=C[C@H]1CN2CC[C@H]1C[C@H]2[C@H](O)c1ccnc2ccccc12
inactive: activity remaining [10] 97.1% | luciferase signal [16] 48 AU
21%: inhibition [9]
active: fluorescence slope change [5] 71.3%

CC[C@@H](CO)NC(=O)[C@@H]1C=C2c3cccc4[nH]cc(c34)C[C@H]2N(C)C1
inactive: fluorescence ratio (interference) [6] 1 | remaining activity [7] 127% | activity remaining [10] 97% | outcome [8] | luciferase signal [16] 60 AU
8.64%: inhibition [9]

CC[C@H]1CN2CC[C@H]1C[C@@H]2[C@@H](O)c1ccnc2ccc(OC)cc12
inactive: luciferase signal [16] 16 AU

Clc1ccc(COC(Cn2ccnc2)c2ccc(Cl)cc2Cl)c(Cl)c1 (stereo not drawn)
16.3%: inhibition [9]
inactive: fluorescence ratio [17] 0.96 | inhibition [18] 6.82% | inhibition [19] 4.86% | fluorescence ratio [20] 0.93 | activity remaining [10] 98.2% | luciferase signal [16] 48 AU

FC(F)(F)c1cccc(N2CCNCC2)c1
28.1%: inhibition [9]
inactive: fluorescence ratio [17] 1.01 | inhibition [18] -2.77% | inhibition [19] -3.95% | fluorescence ratio [20] 0.93 | activity remaining [10] 116%

COc1cc2c(cc1OC)[C@@]13CCN4CC5=CCO[C@H]6CC(=O)N2[C@H]1[C@H]6[C@H]5C[C@H]43
inactive: fluorescence ratio [17] 0.94 | inhibition [18] -2.84% | inhibition [19] 2.76% | fluorescence ratio [20] 0.89 | luciferase signal [16] 76 AU

CC[C@@]1(O)C(=O)OCc2c1cc1n(c2=O)Cc2cc3ccccc3nc2-1
active: AC50 [11] 16.6 nM | AC50 [3] 46.9 nM | AC50 [14] 1480 nM
-22.8%: inhibition [9]
inactive: fluorescence slope change [5] 24.5% | fluorescence ratio (interference) [6] 1 | remaining activity [7] 122% | activity remaining [10] 107% | outcome [4] | outcome [15] | outcome [8] | luciferase signal [16] 28 AU
